Biological target: Bifunctional epoxide hydrolase 2 (Homo sapiens) (UniProt P34913)
Experiment: sEH inhibitor concentration-response potency, dose response, biochemical, human sEH, fluorescence, Infinite200 (AID 1026)
Conditions: recombinant human sEH, fluorogenic substrate, at 0.2 µM, active compounds read high; call rule not given here

Chain of Bifunctional epoxide hydrolase 2 (Homo sapiens) (P34913 whole entry, looked up): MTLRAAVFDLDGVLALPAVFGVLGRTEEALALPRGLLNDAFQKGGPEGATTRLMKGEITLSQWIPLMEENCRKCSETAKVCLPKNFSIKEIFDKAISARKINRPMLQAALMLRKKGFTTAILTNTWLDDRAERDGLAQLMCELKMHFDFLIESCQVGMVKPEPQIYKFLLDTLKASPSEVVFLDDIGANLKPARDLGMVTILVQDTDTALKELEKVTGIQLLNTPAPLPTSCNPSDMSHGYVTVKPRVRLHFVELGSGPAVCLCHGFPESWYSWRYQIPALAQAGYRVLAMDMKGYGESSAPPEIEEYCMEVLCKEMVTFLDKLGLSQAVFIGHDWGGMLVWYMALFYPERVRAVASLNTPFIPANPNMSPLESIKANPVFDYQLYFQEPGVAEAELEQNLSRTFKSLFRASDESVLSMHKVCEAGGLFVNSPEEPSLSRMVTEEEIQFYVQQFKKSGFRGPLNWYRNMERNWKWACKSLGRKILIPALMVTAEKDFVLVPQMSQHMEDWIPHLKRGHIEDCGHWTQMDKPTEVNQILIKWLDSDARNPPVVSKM

inhibition, inactive:
O=C(NCCC1=CCCCC1)c1ccc(F)c(S(=O)(=O)N2CCOCC2)c1 60.6%, COc1ccc(-c2nc3cc(NC(=O)Cc4ccc(OC)c(OC)c4)ccc3o2)cc1 52.1%, NNC(=O)c1cccc(COc2cccc(Br)c2)c1 37.1%, O=C(c1ccc2c(=O)n(Cc3ccc4c(c3)OCO4)c(=S)[nH]c2c1)N1CCCCC1 47.4%, O=C(NCCC1=CCCCC1)NC1CCCCC1 70.5%, COc1ccccc1NS(=O)(=O)c1cccc(C(=O)N/N=C(\C)c2ccc(-n3ccnc3)cc2)c1 46.4%, O=C(CCCN1C(=O)c2ccccc2C1=O)Nc1ccc(S(=O)(=O)N2CCCCC2)cc1 58%, CCC(C)NC(=O)Nc1ccc2c(c1)N(C)C(=O)c1ccccc1S2 (stereo not drawn) 59.7%, COc1ccc(NC(=O)N2CCC(c3nc(-c4cccs4)no3)CC2)cc1 62.9%, CCCCOc1cccc(/C=N/NC(=O)c2csc(C)c2C)c1 60.7%, CCn1c(C(=O)N2CCC(C(=O)NCCCSC3CCCCC3)CC2)cc2sccc21 61.7%, CCC(=O)N1CCc2cc(S(=O)(=O)CCC(=O)NCCC3=CCCCC3)ccc21 40%, O=C(NCCC1=CCCCC1)C1CCN(c2nc3ccccc3o2)CC1 45.6%, CC(NC(=O)NC12CC3CC(CC(C3)C1)C2)C1CCCO1 (stereo not drawn) 71.5%, O=C(NC1CCCCCCC1)C1CCN(c2nc3ccccc3o2)CC1 73.5%, O=C(Cc1ccc(Cl)cc1)Nc1ccc(N2CCN(C(=O)c3ccco3)CC2)c(Cl)c1 64.8%, CC1CCCN(S(=O)(=O)c2ccc(C(=O)Nc3nnc(-c4ccccc4Cl)o3)cc2)C1 (stereo not drawn) 58%, CCCCNC(=O)CSc1nc2ccc(NC(=O)CSc3nnc(COc4ccccc4C)n3C)cc2s1 58.5%, O=C(NC1CCCCC1)NC1CC2CCC(C1)N2Cc1nnnn1Cc1ccc2c(c1)OCO2 (stereo not drawn) 74.2%, CC1CCCN(S(=O)(=O)c2ccc(NC(=O)c3cccc(-n4cnnn4)c3)cc2)C1 (stereo not drawn) 59%, CC(C)(C)n1nnnc1CN1CCC(NC(=O)NC2CCCCC2)CC1 70.3%, O=C(CSCc1ccc(Cl)cc1)N/N=C/c1ccc(Cl)cc1Cl 55.6%, COc1ccc(CNC(=O)C2CCC(CNS(=O)(=O)c3cccc4nsnc34)CC2)cc1 (stereo not drawn) 74.4%
